From the supplement of paper PMC10127200
Where a name gives a salt, the structure may show the parent alone.

Legend:
Assay in all cases: Euclidean distance of Cell Painting phenotypic profile (signed KS, 77 features) to DMSO centroid (dimensionless distance); 5 or 10 uM (library dependent); higher = stronger phenotypic change vs DMSO (phenoactivity)
Conditions in all cases: 48 h
786-O = tested on: 786-O
Method in brief: (§1)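 Harmony extracted 77 features from 20X confocal images (9 fields/well) of stained cells, scoring each as a signed Kolmogorov-Smirnov statistic against same-plate vehicle wells. The cells, five cancer lines and a healthy fibroblast line, had received library compounds for 48 h at 10 or 5 uM depending on library, with 0.1% DMSO final. Phenoactivity is the Euclidean distance from each plate-position-corrected, correlation-weighted, top-dose replicate-averaged profile to the median vehicle profile.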

A549 = tested on: A549
Method in brief: as §1

DU145 = tested on: DU145
Method in brief: as §1

FB = tested on: FB
Method in brief: as §1

HEPG2 = tested on: HEPG2
Method in brief: as §1

OVCAR4 = tested on: OVCAR4
Method in brief: as §1

Structure (SMILES)	Euclidean distance (786-O)	Euclidean distance (A549)	Euclidean distance (DU145)	Euclidean distance (FB)	Euclidean distance (HEPG2)	Euclidean distance (OVCAR4)
CO[C@H]1/C=C/O[C@@]2(C)Oc3c(C)c(O)c4c(O)c(c(/C=N/N5CCN(C6CCCC6)CC5)c(O)c4c3C2=O)NC(=O)/C(C)=C\C=C\[C@H](C)[C@H](O)[C@@H](C)[C@@H](O)[C@@H](C)[C@H](OC(C)=O)[C@@H]1C [Rifapentine]	1.24	0.894	1.76	1.72	2.12	1.56
N#Cc1cc(CN2CCC(Nc3ncnc4sc(Cl)cc34)CC2)ccc1F	0.974	1.39	1.03	1.19	1.15	1.37
O=C(O)c1cc(-c2ccccc2)nc2ccccc12 [Cinchophen]	1.16	1.12	1.3	1.12	1.47	0.992
C=CC(=O)Nc1cccc(Sc2nc(Nc3ccc(N4CCN(C)CC4)cc3)ncc2Cl)c1	2.96	3.04	2.04	3.82	3.02	2.64
COCCNc1cc(NC(=O)N2CCCc3cc(CN4CCN(C)CC4=O)c(C=O)nc32)ncc1C#N	0.599	1.34	0.736	1.03	1.18	0.826
CC1CCN(CC[C@H]2CCCN2S(=O)(=O)c2cccc(O)c2)CC1	0.546	0.904	0.705	1.11	1.48	0.827
NC(=O)c1ccc(I)c([N+](=O)[O-])c1 [Iniparib (BSI-201)]	1.06	0.758	1.44	1.31	0.803	1.14
Cc1cccc(-c2[nH]c(CNc3ccccc3F)nc2-c2ccc3ncnn3c2)n1 [Vactosertib ?(TEW-7197)]	1.71	1.61	1.41	1.83	1.26	1.5
Cc1ccc(C(=O)C(C)CN2CCCCC2)cc1 (configuration not stated) [Tolperisone HCl]	0.966	0.611	1.08	0.909	0.439	0.725
O=C(/C=C/c1ccc(O)cc1)c1ccc(O)cc1O [Isoliquiritigenin]	0.936	1.2	1.16	0.82	0.786	0.885
C#Cc1cccc(Nc2ncnc3cc4c(cc23)OCCOCCOCCO4)c1 [Icotinib]	1.83	1.46	1.62	1.18	1.35	1.32
C=CC(=O)Nc1ccc2ncnc(Nc3ccc(OCc4cccc(F)c4)c(Cl)c3)c2c1	2.14	1.92	1.99	2.48	1.03	3.41
C[C@H](Cc1cc2c(c(C(N)=O)c1)N(CCCO)CC2)NCCOc1ccccc1OCC(F)(F)F [Silodosin]	2.28	1.27	1.57	2.6	2.41	1.57
Cc1[nH]c(=O)c(C#N)cc1-c1ccc2nccn2c1 [Olprinone]	1.08	1.07	0.61	1.08	0.547	1.11
COc1cc(Cc2cnc(N)nc2N)cc(OC)c1OC [Trimethoprim]	1.42	0.849	0.917	1.39	0.86	1.12
CN1CCN(c2cc3c(cc2F)c(=O)c(C(=O)O)cn3-c2ccc(F)cc2)CC1 [Difloxacin hydrochloride]	1.51	0.685	0.906	1.1	0.824	1.17
CN1CCN(CCCN2c3ccccc3Sc3ccc(C(F)(F)F)cc32)CC1 [Trifluoperazine 2HCl]	2.52	2.25	1.58	2.19	3.04	1.8
CCN(CC)Cc1cc(Nc2ccnc3cc(Cl)ccc23)ccc1O [Amodiaquine dihydrochloride dihydrate]	3.19	3.25	1.79	3.65	3.36	2.54
C[n+]1c2ccccc2nc2ccccc21 [Phenazine methosulfate]	5.13	2.82	4.95	4.99	3.66	2.78
Clc1ccc2nsnc2c1NC1=NCCN1 [Tizanidine]	1.07	0.538	0.815	0.569	0.572	0.608
CO/N=C(/C(=O)N[C@@H]1C(=O)N2C(C(=O)OCOC(=O)C(C)(C)C)=C(C)CS[C@H]12)c1csc(N)n1 [Cefetamet pivoxil hydrochloride]	1.66	1.04	1.11	0.939	0.729	0.914
Cn1c([N+](=O)[O-])cnc1COC(N)=O [Ronidazole]	1.13	0.834	0.687	1.01	0.646	1.59
